# This is a sample that favours compounds with a hit; in the whole collection about 7.9% have one here.
# HCV inhibitor: qHTS Assay for Inhibitors of Hepatitis C Virus (HCV) | Huh7.5.1 HCVcc-Cre infection, luciferase reporter, 44 h | Potency, µM (doses to about 41.8 µM), for inactives: at the top dose activity change, negative = inhibition, actives largely listed as inhibitors | 340,000 tested, 3.4% active | AID 651820, 2012; active = well fitted inhibition curve with a large enough effect; inconclusive = small, poorly fitted or top-dose-only effect, or another doubt; inactive = no such curve, though single readings can be large or run the other way; also: potency is read from the fitted curve at half-maximal effect
#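 Reporter virus HCVcc-Cre (~0.5 moi) infects cells exposed to compound; seeding density 1,000 cells/well with 4 h settling beforehand. Luminescence, 15 sec read, taken 44 h post-infection following a 15 min RT substrate incubation.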
# MARV entry inh: qHTS for inhibitors of binding or entry into cells for Marburg Virus | Marburg virus pseudotyped entry inhibition, cell reporter | Potency, µM (top dose mostly 37.8 µM), inactives show top-dose activity change, negative = inhibition, most hits filed as inhibitors | 300,000 tested, 1.8% active | AID 540276, 2011; calls by dose curve; tested in HEK293 cells; also: potency is read from the fitted curve at half-maximal effect
# FMDV antiviral: High Throughput Screening for Foot and Mouth Disease Virus Antivirals; Potency, µM (doses to about 57.9 µM), for the others: at the top dose activity change, negative = inhibition, usual class: inhibitors; 410,000 tested, 1.2% active; FMDV antiviral cell-based qHTS; calls by dose curve; tested in HEK293T cells; also: read-out not given here; potency is read from the fitted curve at half-maximal effect; nearly all actives have a fitted effect of over 45% in size
# Lassa entry inh: qHTS for Inhibitors of binding or entry into cells for Lassa Virus. Lassa virus pseudotype entry inhibition, cell reporter. Potency, µM (top dose mostly 37.9 µM), inactives show at the highest dose activity change, negative = inhibition, hits mostly inhibitors. 300,000 tested, 1.2% active; calls by dose curve; tested in HEK293 cells; also: potency is read from the fitted curve at half-maximal effect; nearly all actives have a fitted effect of over 50% in size
# HCMV inh: qHTS Assay for inhibitors of the human cytomegalovirus (HCMV). activity change, negative = inhibition, % at 57.5 µM. HFF cells, HCMV-luciferase reporter, 72 h; active compounds read low. 410,000 tested, 4.5% active; in the data active = activity change below about -60%; inconclusive = no clear call, values can overlap the other calls; inactive = above about -39%
#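 Human foreskin fibroblasts infected with luciferase-reporter HCMV at MOI 1 PFU/cell, compounds at two doses. Luciferase measured 72 h post infection; normalized to buffer-only basal and Salinomycin (10uM) controls.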
# * = called active by the depositor; u = inconclusive; x = not tested or not shown; ! = not confirmed by another sample; [ ] = another dose, or the depositor's remark. % is scaled to controls: 0 for no effect and ±100 for the full control effect.
SMILES,HCV inhibitor,MARV entry inh,FMDV antiviral,Lassa entry inh,HCMV inh
C=CCc1cccc2cc(-c3nc4ccc(C(=O)O)cc4[nH]3)c(=O)oc12,x,x,16µM*,1%[46.1 µM],57
Cn1c(C=O)c(-c2ccc3c(c2)OCCO3)c2ccccc21,16µM*,x,-20%,x,u
CS(=O)(=O)c1nc(-c2cccs2)cc(C(F)(F)F)n1,x,0%,x,x,x
CCOC(=O)c1sc(NC(=O)CSC(=S)N2CCN(C)CC2)nc1C,13µM*,u,-14%,-16%,-20
O=C(Oc1c(CN2CCOCC2)cc(Cl)c2cccnc12)c1ccccc1,u,u,-29%,u,-96*
CC(C)C(=O)Nc1cccc(COc2ccccc2CN(Cc2ccccc2)C(=O)OC(C)(C)C)c1,u,x,u,x,-35
Cc1ccc[n+](CC(=O)/C=C2\N(C)c3ccccc3C2(C)C)c1,-4%,u,u,2%,-98*
CC(O)(COc1ccccc1)c1ccc2c(c1)CN(Cc1cccc3cccnc13)CCO2 (centres undefined),x,x,-15%,x,x
CCOc1ccc(-c2cc(C(=O)N3CCN(C)CC3)c3ccccc3n2)cc1,-12%,u,8%,-29%,107
Cc1ccc(NC(=O)Nc2cccnc2)cc1NC(=O)Nc1cccnc1,11µM*,x,u,x,u
FC(F)(F)c1cnc(NNC(=S)Nc2ccccc2Cl)c(Cl)c1,u,u,10µM*,u,-100*
CC(C)[C@H](NC(=O)N1c2ccccc2NC(=O)[C@@H]1C(C)C)C(=O)N[C@@H](Cc1c[nH]c2ccccc12)C(=O)O,-15%,x,-7%,x,23
Cc1cc(C)c(C)c(OCC(=O)NCC2CCCO2)c1 (centres undefined),1%,-5%,19%,8%,18
Cc1ccc(C)c(S(=O)(=O)NCCC(=O)N2CCCC(C(N)=O)C2)c1 (centres undefined),6%,x,0%,x,-83*
Cc1cccc(N2CCn3c2nc2c3c(=O)n(CCCc3ccccc3)c(=O)n2C)c1,x,x,-5%,19%[46.1 µM],-14
COc1ccc2c(c1)OC(C)CN(CCNC(=O)C1CCOC1)C2 (centres undefined),x,x,11%,x,x
COc1ccc(NC(=O)C2Cc3c(-c4ccccc4)ccnc3O2)cc1OC (centres undefined),x,x,35µM*,x,x
COC(=O)c1sc(NC(=O)COc2ccccc2C)nc1C,u,4%[46.1 µM],66%,-2%,-12
COc1cccc(OC)c1C(=O)Nc1sc2c(c1C#N)CCC2,-17%,-5%,-10%,u,-8
COc1ccccc1N1CCN(C(=O)c2cc(S(=O)(=O)N3CCOCC3)ccc2C)CC1,u,-28%,0%,-11%,x
CCOC(=O)c1cnc(-n2nc(C)cc2C)nc1NC(C)c1ccccc1 (centres undefined),u,25%,0%,-3%,-97*
N#Cc1c(NC(=O)CSc2ncnc3c2cnn3-c2ccccc2Cl)sc2c1CCCC2,u,u,-11%,u,u
CN(C)c1nc(NCc2ccccc2)nc(SCC(=O)Nc2ccc(Cl)c(Cl)c2)n1,u,12µM*,u,-21%,-9
Cc1cccc(NC(=O)CSCC(=O)Nc2cccc(S(=O)(=O)N3CCCCCC3)c2)c1,0%,-18%,-1%,-18%[46.1 µM],-33
CCCCn1c(N)c(N(CCC(C)C)C(=O)c2c(CC)noc2C)c(=O)[nH]c1=O,x,x,-10%,x,-14
SMILES,HCV inhibitor,MARV entry inh,FMDV antiviral,Lassa entry inh,HCMV inh
Cc1cc(C)cc(-n2c(-c3ccccc3)c(C)n3c4c(=O)n(C)c(=O)n(C)c4nc23)c1,x,-17%[46.1 µM],-23%,-1%[46.1 µM],0
CC(C)C[C@H](N)CSSC[C@@H](N)CC(C)C,x,1.3µM*,x,x,x
COc1ccc(-c2csc3nc(-c4cccnc4)nc(Cl)c23)cc1OC,u,u,u,u,-71*
COc1ccc(OC)c(N(CC(=O)NCc2ccccn2)S(C)(=O)=O)c1,17%,0%,30%,4%,12
CC(C)CCOc1ccc(Cn2c(=O)oc3ccccc32)cc1,x,-5%[46.1 µM],-23%,18%[46.1 µM],14
O=C(CN1Cc2ccccc2OC(c2ccsc2)C1)N1CCC(c2nc3ccccc3[nH]2)CC1 (centres undefined),x,x,8%,x,x
CN(Cc1ccccc1)c1nccn2ccnc12,x,x,-1%,x,-10

# From PubChem BioAssay
